Marburg entry inh – inhibitors of Marburg virus binding or cell entry; Marburg virus pseudotyped entry inhibition, cell reporter; Potency, µM (series often up to 37.8 µM), for the others: at the top dose activity change, negative = inhibition, hits mostly inhibitors; 1.8% of 300,000 active; calls by dose curve; tested in HEK293 cells
HCV inh – inhibitors of hepatitis C virus infection. AID 651820. Potency, µM (top dose mostly 41.8 µM), inactives show top-dose activity change, negative = inhibition, hits mostly inhibitors. 3.4% of 340,000 active. Huh7.5.1 HCVcc-Cre infection, luciferase reporter, 44 h; active means well fitted inhibition curve with a large enough effect; inconclusive means small, poorly fitted or top-dose-only effect, or another doubt; inactive means no such curve, though single readings can be large or run the other way
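Seed cells (1,000/well) for 4 h; treat with compound and infect with HCVcc-Cre, moi about 0.5. Incubate 44 h, then detect luciferase activity.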
FMDV inh – antivirals against foot and mouth disease virus. FMDV antiviral cell-based qHTS. 1.2% of 410,000 active. Potency, µM (series often up to 57.9 µM), without a hit: at the highest dose activity change, negative = inhibition, most hits filed as inhibitors; calls by dose curve; tested in HEK293T cells; further: read-out not given here; nearly all actives have a fitted effect of over 45% in size
Vaccinia Venus – inhibitors of vaccinia virus (Venus reporter); AID 720580; Vaccinia virus Venus reporter expression, fluorescence; Potency, µM (titrated, usually from 36.5 µM), for the others: at the highest dose activity change, negative = inhibition, usual class: inhibitors; 0.46% of 330,000 active; calls by dose curve; tested in A549 cells; further: nearly all actives have a fitted effect of over 30% in size
LASV entry inh – blocks Lassa virus binding to or entry into cells | Potency, µM (doses to about 37.9 µM), without a hit: top-dose activity change, negative = inhibition, usual class: inhibitors | AID 540256 | 1.2% of 300,000 active | Lassa virus pseudotype entry inhibition, cell reporter; calls by dose curve; tested in HEK293 cells; further: nearly all actives have a fitted effect of over 50% in size
VACV mCherry inh – inhibitors of vaccinia virus infection (mCherry reporter signal); Potency, µM (highest dose often 36.5 µM), without a hit: at the highest dose activity change, negative = inhibition, most hits filed as inhibitors; 0.63% of 310,000 active; Vaccinia virus mCherry reporter infection, fluorescence; AID 720579; calls by dose curve; tested in A549 cells; further: nearly all actives have a fitted effect of over 35% in size
* = called active by the depositor; i = inactive; ? = inconclusive; nt = not tested or not shown; [ ] = remark or other dose. This is a sample that favours compounds with a hit; in the whole collection about 5.3% have one here. On the % scale 0 is the no-effect control and ±100 the full control effect; potency means the concentration at half of the fitted maximal effect.

SMILES	Marburg entry inh	HCV inh	FMDV inh	Vaccinia Venus	LASV entry inh	VACV mCherry inh
CCCCSC(=S)NC1CCS(=O)(=O)C1 (centres undefined)	?	12%	-27%	-25%	4%	?
CCc1ccc2c(Cl)c(C(=O)N/N=C/c3c[nH]c4ccccc34)sc2c1	?	?	-5%	?	10µM*	nt
OCCN1CCN(CC/C=C2/c3ccccc3Sc3ccc(Cl)cc32)CC1	nt	11µM*	-3%	?	nt	-22%
COc1ccc(/C=C/C(=O)NC(=S)Nc2ccccc2C(=O)NC2CCCCC2)cc1	-27%	25µM*	nt	-12%	?	i
Cc1ccccc1NC(=O)COc1ccccc1C(=O)Nc1ccccc1	nt	nt	nt	-20%	nt	-3%
NNC(=O)c1cccc(COc2ccc3c(c2)CCC3)c1	?	0%	13µM*	-20%	2.1µM*	-20%
Cc1ccc(-n2c3c(cc(-c4nc(-c5ccc(Cl)cc5)cs4)c2=O)C(=O)CC(C)(C)C3)cc1	1%[46.1 µM]	nt	-6%	-3%	8%[46.1 µM]	-3%
COc1c(Cl)cc(Cl)cc1/C=N/NC(=O)c1nnn(-c2nonc2N)c1CN1CCC(C)CC1	-29%[46.1 µM]	?	-17%	-1%	1%[46.1 µM]	i
Cc1cc(C)n(Cc2ccc(C(=O)O)cc2)n1	8%	5%	nt	-15%	4%	i
O=C(NCCOc1ccccc1)c1cccc2c1C(=O)c1ccc(Cl)cc1S2(=O)=O	nt	10µM*	9%	-12%	nt	i
CCCC[n+]1c2ccccc2cc2ccccc21	nt	6.3µM*	28µM*	?	nt	-10%
CCCOc1ccc(C(=O)C(c2ccccc2)N2CCOCC2)cc1 (centres undefined)	-13%	5%	14%	-25%	?	nt
N=c1ccn(Cc2ccc(F)cc2)cc1	nt	4µM*	-21%	nt	nt	nt
NC1=CC(=O)C(=O)c2ccccc21	?	?	40µM*	?	?	14µM*
CC(C)(C)NC(=O)C(c1ccc(O)cc1)N(C(=O)CCC(=O)Nc1nccs1)c1ccc(F)cc1 (centres undefined)	2.2µM*	12%	-7%	-9%	?	-1%
CCOC(=O)C1(c2ccccc2)CCN(CCC(=O)Nc2ccc(OC)cc2)CC1	nt	nt	-17%	?	nt	-9%
CCN(C(=O)CSc1nc2ccccc2n1CC(=O)Nc1ccccc1C)c1ccccc1	nt	nt	7%	4%	-3%[46.1 µM]	-21%
O=C(O)c1cc2c(s1)-c1ccccc1OC2	?	17%	7%	-30%	9%	nt
O=C(Nc1ncc([N+](=O)[O-])s1)c1ccc2c(c1)OCO2	1.6µM*	-22%	3.2µM*	-10%	?	-22%
CCOC(=O)C1=C(O)/C(=C/c2cn(CC(=O)N3CCCC3)c3ccccc23)SC1=Nc1ccccc1	?	11µM*	8.9µM*	19%	-10%	-12%
CCn1c(-c2ccccc2)c(C(=O)CCl)c2ccccc21	nt	8.9µM*	18µM*	-18%	nt	-15%
C#CCCCO/N=C1\C[C@@H](O)[C@@H](O)[C@@H]2[C@@H]3C(=O)N(C(C)(C)C)C(=O)[C@@H]3CC[C@H]12	12%[14.2 µM]	nt	nt	nt	nt	nt
COc1ccc(CC(=O)Nc2cccc(SC)c2)cc1OC	?	4µM*	?	-16%	?	i
COc1ccc(-c2n[nH]c(C(F)(F)F)c2-c2cc3ccccc3o2)c(O)c1	?	11µM*	?	?	?	?
CN(C)c1ccc(CNC(=O)c2cccn2-c2nnc(N3CCCCC3)s2)cc1	nt	nt	-8%	-5%	-1%[46.1 µM]	-18%
SMILES	Marburg entry inh	HCV inh	FMDV inh	Vaccinia Venus	LASV entry inh	VACV mCherry inh
COc1ccc(Cc2nnc(N/N=C/c3ccc(Br)cc3)[nH]c2=O)cc1OC	nt	-6%	1%	-6%[7.34 µM]	nt	-10%[7.34 µM]
O=C1[C@H]2[C@H]3[C@H](O)[C@H](O)C/C(=N\OC[C@@H](O)COCc4ccco4)[C@H]3CC[C@H]2C(=O)N1C[C@@H]1CCCO1	-1%[14.2 µM]	nt	nt	nt	nt	nt
COc1cc(C2C(C#N)=C(N)Oc3cc(N)ccc32)cc(OC)c1OC (centres undefined)	5.6µM*	-25%	9%	?	?	nt
COCC(=O)Nc1cc(C(=O)N[C@H]2CCCCNC2=O)c2c(c1)nc(-c1ccncc1)n2C	nt	nt	2%	0%	nt	-4%
CC1(C)CC(=O)c2cc(C(=O)Nc3cccc4ccccc34)c(=O)[nH]c2C1	nt	nt	nt	-22%	nt	-19%
Cc1csc(CN(C)C(=O)CC2C(=O)NCCN2Cc2ccc(Cl)c(F)c2)n1 (centres undefined)	nt	18%	-2%	nt	nt	nt
CCCCNC(=O)c1cccc2c(=O)c(C)c(-c3ccccc3)oc12	-23%	?	0%	-18%	?	i
CN(C)c1ccc(C=O)c(F)c1	nt	nt	nt	5%	nt	-9%
CCc1ccc2c(CN3CCN(S(=O)(=O)c4ccccc4F)CC3)cc(=O)oc2c1	11µM*	13µM*	?	-11%	?	-14%
COc1ccc(N(CC(=O)NC2CC3CCC2C3)S(=O)(=O)c2ccccc2)cc1OC (centres undefined)	?	4%	-12%	-21%	8.9µM*	i
N[C@H](Cc1ccc(Cl)cc1)C(=O)O	23%	nt	-10%	nt	nt	nt
Cc1ccc(S(=O)(=O)NC(=O)Nc2ccc(N(C)C)cc2)cc1	?	?	24%	?	13µM*	?
CCN1CCN(C(=O)c2ccc(COc3ccc(Cl)cc3)o2)CC1	-23%	?	?	-7%	-15%	nt
COc1ccc(CN2CCN(C(=O)c3ccc(S(=O)(=O)NCc4ccco4)cc3)CC2)cc1F	?	?	?	-28%	?	-3%
COc1ccc(NCC(=O)Nc2cccc(S(=O)(=O)N3CCCC3)c2)cc1Cl	nt	10µM*	-11%	nt	nt	nt
C=CCCC(=O)Nc1nc(C)c(-c2csc(Nc3cc(OC)ccc3OC)n2)s1	nt	3.2µM*	-20%	?	nt	?
O=C(Nc1nc2cc(Cl)ccc2s1)C1CCCN(S(=O)(=O)c2cccc3cccnc23)C1 (centres undefined)	-1%	11µM*	0%	?	nt	-11%
COC(=O)c1ccccc1NC(=O)c1cc(C)nc2c1c(C)nn2-c1ccc(C)cc1	nt	nt	-1%	-7%	22%[46.1 µM]	-6%
CCN(CC)c1ncnc2c1[nH]c1ccccc12	?	11µM*	?	?	-8%	nt
COc1ccc(OCCN2CCC(C(=O)NC(c3ccc(Cl)cc3)c3cnccn3)CC2)cc1 (centres undefined)	nt	nt	-3%	-9%	nt	i
O=C(CSc1nnc(COc2cccc3cccnc23)o1)N1CCc2ccccc21	0%	2.2µM*	nt	13%	7%	-18%
CCCOc1ccc(C(=O)C(CN2CCOCC2)c2ccccc2)cc1 (centres undefined)	16µM*	?	14µM*	?	?	?
O=C(Nc1ccccc1C(=O)O)c1ccc(NC(=O)C2CC2)cc1	5µM*	16%	?	1%	?	-11%

Compound activity (PubChem BioAssay)
